Screening data (PubChem BioAssay)
ASM inhibitor = human S-ASM enzyme inhibition. placental ASM, HMU-PC fluorogenic substrate, 60 min. 340,000 compounds, 0.006% hits. P17405. Potency, µM (top dose mostly 57.5 µM), actives largely listed as inhibitors
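Human placenta-derived ASM preincubated with compound 10 min at room temperature, then reacted with 9 uM (final) fluorogenic HMU-PC substrate for 60 min at 37 C. Stop solution raises pH to 10; fluorescence read at Ex 386/Em 447 nm.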
Pin1 inh = blocks the human prolyl isomerase Pin1; Potency, µM (highest dose often 115 µM), most hits filed as inhibitors; Q13526; AID 504891; 390,000 compounds, 0.009% hits; Pin1 FP peptide displacement, HiFluor488, 10 min; active = well fitted inhibition curve with a large enough effect in the polarisation, with a control signal flat, not every such curve was filed as active; inconclusive = small, poorly fitted or top-dose-only effect, or effect the other way, or a change in a side signal; inactive = no such curve, though single readings can be large or run the other way; the % refers to the polarisation
TDP1 inh = inhibitors of human tyrosyl-DNA phosphodiesterase TDP1; Q9NUW8; recombinant TDP1, AlphaScreen DNA substrate cleavage; Potency, µM (highest dose often 130 µM), hits mostly inhibitors; 350,000 compounds, 0.28% hits; note: nearly all actives have a fitted effect of over 40% in size
Target sequence (Q9NUW8 whole entry, looked up): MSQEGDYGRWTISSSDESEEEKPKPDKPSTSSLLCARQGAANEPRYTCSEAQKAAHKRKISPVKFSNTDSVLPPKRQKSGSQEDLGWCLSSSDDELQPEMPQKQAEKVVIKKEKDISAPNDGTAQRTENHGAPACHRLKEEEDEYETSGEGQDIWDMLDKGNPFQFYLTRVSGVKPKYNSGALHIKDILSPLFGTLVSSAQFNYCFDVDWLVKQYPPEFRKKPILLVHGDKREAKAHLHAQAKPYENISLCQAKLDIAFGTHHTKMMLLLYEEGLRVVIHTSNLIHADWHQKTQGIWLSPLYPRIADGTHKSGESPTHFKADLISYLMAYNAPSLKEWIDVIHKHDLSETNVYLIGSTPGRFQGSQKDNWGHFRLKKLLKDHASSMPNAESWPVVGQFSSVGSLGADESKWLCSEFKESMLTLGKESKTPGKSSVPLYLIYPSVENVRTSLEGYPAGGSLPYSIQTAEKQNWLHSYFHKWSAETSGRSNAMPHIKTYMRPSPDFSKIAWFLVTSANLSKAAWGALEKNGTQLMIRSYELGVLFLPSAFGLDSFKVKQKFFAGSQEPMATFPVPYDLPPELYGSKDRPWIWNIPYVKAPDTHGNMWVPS
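Steps: enzyme plus compound, 15 min RT; add biotin/phosphotyrosine-FITC oligonucleotide (15 nM final), react 5 min; add donor/acceptor beads (10 ug/ml final), 10 min; read AlphaScreen. Tdp1 at 1 nM final.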
VDR inh = vitamin D3 receptor (human) inhibition; VDR-SRC2-3 peptide fluorescence polarization, 2 h; Potency, µM, actives largely listed as inhibitors; 400,000 compounds, 0.93% hits; AID 504847
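Reagent solutions, kept cold and dark, are dispensed first; compounds are then pinned in at 23 nl, plates briefly spun, and incubated 2 h at ambient temperature. Inhibition of VDR–SRC2-3 peptide binding is read by fluorescence polarization.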
Tb PFK inh = inhibitors of T. brucei phosphofructokinase; O15648; T. brucei PFK, ADP-Glo luminescence; Potency, µM (doses to about 57.5 µM), most hits filed as inhibitors; 330,000 compounds, 0.17% hits; AID 485367; note: nearly all actives have a fitted effect of over 60% in size
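In TEA buffer at pH 8.0 with 5 mM MgCl2, enzyme (1.25 nM) converted F6P (0.5 mM) and ATP (0.1 mM) for 45 min at room temperature. ADP product was read by luciferase luminescence.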
PLK1 PBD block = blocks phosphopeptide binding to human PLK1 polo-box domain | Plk1 PBD binding of FITC phosphopeptide, fluorescence polarization | Potency, µM, most hits filed as inhibitors | 360,000 compounds, 2.8% hits | P53350 | AID 720504; note: series mostly up to about 57 µM; nearly all actives have a fitted effect of over 65% in size
Numbers stand for hits; [ ] = dose if it differs, or a comment. In the library only some 3.1% were active in any assay of this set; here they are far more common. Unless noted, calls come from the whole dose curve; as a rule, active = well fitted curve in the direction sought with a large enough effect; inconclusive = small, poorly fitted or top-dose-only effect, or another doubt; inactive = no such curve, though single readings can be large; an effect the other way counts as inactive or inconclusive.

What do the screens show for `O=C1CCCC(=O)N1c1ccc(O)cc1`?
ASM inhibitor: inactive; Pin1 inh: inactive; TDP1 inh: inactive; VDR inh: inactive; Tb PFK inh: inactive; PLK1 PBD block: inconclusive

What do the screens show for `CC(Sc1nnc(-c2ccco2)n1N)C(=O)NC1CCCCC1C` (stereo not drawn)?
ASM inhibitor: inactive; Pin1 inh: inactive; TDP1 inh: inactive; VDR inh: inactive; Tb PFK inh: inactive; PLK1 PBD block: inactive

Results for COc1cc(/C=C(\C#N)C(=O)Nc2cccc(C(=O)O)c2)ccc1OCc1ccc(F)cc1 ?
ASM inhibitor: inactive; Pin1 inh: inactive; TDP1 inh: 56µM; VDR inh: inconclusive; Tb PFK inh: inactive; PLK1 PBD block: inconclusive

What do the screens show for `O=c1[nH]cnc2scc(-c3ccc(F)cc3)c12`?
ASM inhibitor: inactive; Pin1 inh: inactive; TDP1 inh: inactive; VDR inh: inactive; Tb PFK inh: inactive; PLK1 PBD block: inactive

What do the screens show for `COc1ccc(C2C(C(=O)Nc3cc(C)on3)c3ccccc3C(=O)N2C)cc1` (stereo not drawn)?
ASM inhibitor: inactive; Pin1 inh: inactive; TDP1 inh: inactive; VDR inh: inactive; Tb PFK inh: inactive; PLK1 PBD block: 23.8µM

What do the screens show for `COc1cccc2sc3cc(NCc4ccc(C)o4)ccc3c(=O)c12`?
ASM inhibitor: inactive; Pin1 inh: inactive; TDP1 inh: inactive; VDR inh: 89.1µM; Tb PFK inh: inactive; PLK1 PBD block: inactive

What do the screens show for `COc1cc(NS(=O)(=O)c2ccc(NC(=S)NC(=O)c3sc4cc(F)ccc4c3Cl)cc2)nc(OC)n1`?
ASM inhibitor: inactive; Pin1 inh: inconclusive; TDP1 inh: inactive; VDR inh: inconclusive; Tb PFK inh: inactive; PLK1 PBD block: 27µM

What do the screens show for `CSCc1ccc(C(=O)NCCSc2ccc(Br)cc2)cc1`?
ASM inhibitor: inactive; Pin1 inh: inactive; TDP1 inh: inactive; VDR inh: inactive; Tb PFK inh: inactive; PLK1 PBD block: inactive

How did Oc1ccc(-c2n[nH]c(=S)n2-c2ccc3c(c2)OCCO3)c(O)c1 do in these assays?
ASM inhibitor: inactive; Pin1 inh: inactive; TDP1 inh: inconclusive; VDR inh: inactive; Tb PFK inh: inactive; PLK1 PBD block: inactive

Results for CCC(=O)NS(=O)(=O)c1cccnc1Nc1ccc(Cl)cc1 ?
ASM inhibitor: inactive; Pin1 inh: inactive; TDP1 inh: inactive; VDR inh: inactive; Tb PFK inh: inactive; PLK1 PBD block: inactive

What do the screens show for `Oc1ccc(NCc2ccccc2OCc2ccccc2Cl)cc1`?
Pin1 inh: inconclusive; TDP1 inh: inactive; VDR inh: inconclusive

Results for CCOc1cc(C(=O)Nc2cccc(-c3nc4ccccc4o3)c2)cc(OCC)c1OCC ?
Pin1 inh: inactive; VDR inh: inactive

Results for Cc1ccc(C(=S)N2CCN(Cc3ccccc3)CC2)s1 ?
ASM inhibitor: inactive; Pin1 inh: inactive; TDP1 inh: inactive; VDR inh: inconclusive; Tb PFK inh: inconclusive; PLK1 PBD block: 2.99µM

How did Cc1ccc(S(=O)(=O)NCC(=O)NCC(=O)OCC(=O)N2CC(=O)Nc3ccccc32)cc1C do in these assays?
ASM inhibitor: inactive; Pin1 inh: inactive; TDP1 inh: inactive; VDR inh: inactive; Tb PFK inh: inactive; PLK1 PBD block: 17µM

What do the screens show for `COC(=O)c1c(-c2cccnc2)csc1NC(=O)c1cc(C)on1`?
ASM inhibitor: inactive; Pin1 inh: inactive; TDP1 inh: inactive; VDR inh: 79µM; Tb PFK inh: inactive; PLK1 PBD block: 6.7µM

Results for CN=c1scc(C)n1/N=C/c1ccc(O)c(O)c1O ?
ASM inhibitor: inactive; Pin1 inh: inconclusive; TDP1 inh: inactive; VDR inh: inactive; Tb PFK inh: inconclusive; PLK1 PBD block: 6.7µM

What do the screens show for `COc1cccc(C2=N/C(=C\N(C)C)C(=O)O2)c1`?
ASM inhibitor: inactive; Pin1 inh: inactive; TDP1 inh: inactive; VDR inh: inactive; Tb PFK inh: inactive; PLK1 PBD block: 16.8µM

What do the screens show for `CCc1c(C)nc(SCc2nc(-c3ccccc3C)no2)[nH]c1=O`?
Pin1 inh: inactive; TDP1 inh: inactive; VDR inh: inactive
